According to PubChem BioAssay (Tox21):
“And” between values parts separate entries of the source, which are not always exact repeats. Identical values can stand only once. Results filed as inconclusive are left out. A call without a number means that no potency is given here. Where a structure was tested more than once in an assay, its records may differ in their call. The source made the active and inactive calls. Unless noted, calls follow the shape of the dose curve; as a rule, active = well fitted curve in the direction sought with a large enough effect in the repeat runs; inconclusive = weak or mixed curves; inactive = no such curve, though single readings can be large; an effect the other way counts as inactive or inconclusive.

Assays:
[1] = qHTS assay to identify small molecule antagonists of the estrogen receptor alpha (ER-alpha) signaling pathway using the BG1 cell line in the presence of 0.1 nM 17-beta-estradiol - cell viability counter screen (AID 1259241); also: nearly all actives have a fitted effect of over 40% in size
Method in brief: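 Cells were plated and left 24 hr, compounds in DMSO were pinned in, 17beta-estradiol was added to 0.1 nM final, and after 22 hr CellTiter-Fluor reagent was added for 30 min before fluorescence was read.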

[2] = molecular target: Estrogen receptor (Homo sapiens) (UniProt P03372); assay: qHTS assay to identify small molecule antagonists of the estrogen receptor alpha (ER-alpha) signaling pathway using the BG1 cell line in the presence of 0.1 nM 17-beta-estradiol (AID 1259244); also: nearly all actives have a fitted effect of over 50% in size
Method in brief: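 Luciferase signal from VM7Luc4E2 ERE-reporter cells, co-dosed with test compound and 0.1 nM final 17beta-estradiol for 22 h, read with ONE-Glo.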

[3] = qHTS assay to identify small molecule HDAC inhibitors (AID 1259364);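 also: wild-type HCT-116 cells with endogenous class I/II HDAC activity; top concentration of the series differs between compounds; nearly all actives have a fitted effect of over 45% in size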
Method in brief: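 HCT-116 wt cells, 1,500/well, overnight attach. Compounds (DMSO) 2 h, 37 °C. HDAC-Glo I/II, 30 min RT. Luminescence.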

[4] = qHTS assay to identify small molecule HDAC inhibitors - cell viability counter screen (AID 1259365); also: nearly all actives have a fitted effect of over 50% in size; also: potency is read from the fitted curve at half-maximal effect
Method in brief: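 Counter screen in wild-type HCT-116 cells: compounds dissolved in DMSO are pin-transferred onto overnight-plated cells and left 2hr at 37C. ATP-based CellTiter-Glo luminescence then measures viable cells.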

[5] = qHTS assay to identify small molecule agonists of the sonic hedgehog signaling (Shh) pathway - cell viability counter screen (AID 1259366); also: nearly all actives have a fitted effect of over 50% in size; also: potency is read from the fitted curve at half-maximal effect
Method in brief: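 Cells are plated at 2,000 per well and left 4hr at 37C, 5% CO2 before compound addition. After 23hr of treatment, CellTiter-Fluor reagent is added for 1hr at 37C and fluorescence is measured.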

[6] = qHTS assay to identify small molecule antagonists of the sonic hedgehog signaling (Shh) pathway - cell viability counter screen (AID 1259367); also: nearly all actives have a fitted effect of over 55% in size
Method in brief: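 Fluorescence read-out (CellTiter-Fluor, 1 hr at 37C) taken after 23 hr compound treatment of 3T3 Gli1-Luc cells stimulated with conditioned medium. Cells were seeded at 2,000 per well and pre-incubated 4 hr.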

[7] = qHTS assay to identify small molecule agonists of the sonic hedgehog signaling (Shh) pathway (AID 1259368; calls by dose curve;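 also: NIH/3T3-derived 3T3Gli1-Luc cells carrying a stable Gli1-driven firefly luciferase reporter; series mostly up to about 92 µM; nearly all actives have a fitted effect of over 15% in size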)
Method in brief: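 Following a 24 hr incubation with DMSO-dissolved compounds at 37 C, 5% CO2, Gli1-Luc NIH/3T3-derived cells received luciferase reagent for 30 min at room temperature prior to luminescence measurement.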

[8] = qHTS assay to identify small molecule agonists of the androgen receptor (AR) signaling pathway in the presence of an antagonist - cell viability counter screen (AID 1259379); also: nearly all actives have a fitted effect of over 25% in size; also: potency is read from the fitted curve at half-maximal effect
Method in brief: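 Each compound was tested at 15 concentrations on MDA-kb2 cells in the presence of 3.0uM nilutamide. Viability was measured by CellTiter-Fluor fluorescence after a 16 hr incubation at 37C in a CO2-free atmosphere.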

[9] = qHTS assay to identify small molecule agonists of the estrogen receptor beta (ER-beta) signaling pathway - cell viability counter screen (AID 1259380); also: nearly all actives have a fitted effect of over 30% in size; also: potency is read from the fitted curve at half-maximal effect
Method in brief: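 Compounds dissolved in DMSO were pin-transferred onto ER-beta-UAS-bla HEK293T cells that had settled 6 hr, and exposure ran 16 hr at 37C. Following the reporter read, CellTiter-Glo luminescence after 30 min at room temperature indicated cytotoxicity.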

[10] = qHTS assay to identify small molecule antagonists of the estrogen receptor beta (ER-beta) signaling pathway - cell viability counter screen (AID 1259382); also: nearly all actives have a fitted effect of over 55% in size; also: potency is read from the fitted curve at half-maximal effect
Method in brief: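 CellTiter-Glo ATP luminescence measured after the LiveBLAzer read in the same wells; ER-beta-UAS-bla HEK293T cells, 16 hr compound treatment with 1nM 17-beta-estradiol agonist at 37C, 5% CO2.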

[11] = qHTS assay to identify small molecule agonists or antagonists of the thyroid stimulating hormone receptor (TSHR) signaling pathway - wild type cell line counter screen (AID 1259384; calls by dose curve)
Method in brief: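 Wild-type Hek293 cells, 800/well, 18 h at 37C, then compound with Ro20-1724 for 30 min RT. cAMP by HTRF (cAMP-d2/anti-cAMP cryptate), 1 h RT, fluorescence read. 15 concentrations, triplicates.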

[12] = qHTS assay to identify small molecule antagonists of the sonic hedgehog signaling (Shh) pathway (AID 1259369; calls by dose curve; also: nearly all actives have a fitted effect of over 45% in size; also: potency is read from the fitted curve at half-maximal effect)
Method in brief: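 Read-out is luminescence from a firefly luciferase gene controlled by the Gli1 response element, in 3T3Gli1-Luc cells pre-incubated 4hr then exposed to compounds and conditioned medium for 24hr.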

[13] = molecular target: Estrogen receptor (Homo sapiens) (UniProt P03372); assay: qHTS assay to identify small molecule agonists of the estrogen receptor alpha (ER-alpha) signaling pathway in the presence of an antagonist (AID 1259383; calls by dose curve; also: top concentration of the series differs between compounds; nearly all actives have a fitted effect of over 15% in size)
Method in brief: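 Luminescent ERE-luciferase reporter, VM7Luc4E2 cells (endogenous ER-alpha); 10.0nM ICI-182,780 final; 15-point compound titration; 22hr at 37C; ONE-Glo, 30min RT.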

[14] = molecular target: Thyrotropin receptor (Homo sapiens) (UniProt P16473); assay: qHTS assay to identify small molecule antagonists of the thyroid stimulating hormone receptor (TSHR) signaling pathway (AID 1259385; calls by dose curve; also: nearly all actives have a fitted effect of over 20% in size)
Method in brief: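 TSHR-HEK293 cells (800/well) plated 18 h, then compounds with Ro20-1724 and TSH at 1.5 ng/mL final, 30 min at room temperature. cAMP quantified by HTRF (cAMP-d2/anti-cAMP-cryptate, 1 h); 15 concentrations in triplicate.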

[15] = qHTS assay to identify small molecule phospholipidosis (PLD) inducers (AID 1259344; active = well fitted curve in the direction sought with a large enough effect; an effect the other way counts as inactive or inconclusive)
Method in brief: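 Read-out is LipidTOX Red fluorescence (ex 595/em 615) imaged in HepG2 cells after 24 h compound exposure at 37 C, with Hoechst nuclear counterstain (ex 352/em 461) allowing per-cell normalisation.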

[16] = molecular target: Androgen receptor (Homo sapiens) (UniProt P10275); assay: qHTS assay to identify small molecule agonists of the androgen receptor (AR) signaling pathway in the presence of an antagonist (AID 1259381; calls by dose curve; also: nearly all actives have a fitted effect of over 15% in size; also: potency is read from the fitted curve at half-maximal effect)
Method in brief: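 Plated MDA-kb2 cells (3,000/well) were pre-incubated 5hr, given nilutamide (3.0uM final) or buffer, then dosed with compounds in DMSO at 15 concentrations. Luciferase activity was quantified by luminescence after 16hr at 37C.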

[17] = qHTS assay to identify small molecule antagonists of the androgen receptor (AR) signaling pathway using the MDA cell line in the presence of 0.5 nM R1881 - cell viability counter screen (AID 1259242); also: nearly all actives have a fitted effect of over 45% in size
Method in brief: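 Cells seeded at 3,000/well and allowed 5 hr at 37C, 0% CO2 before compound transfer and R1881 (0.5 nM final) addition; 16 hr later, live-cell protease fluorescence indicated cytotoxicity.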

[18] = molecular target: Androgen receptor (Homo sapiens) (UniProt P10275); assay: qHTS assay to identify small molecule antagonists of the androgen receptor (AR) signaling pathway using the MDA cell line in the presence of 0.5 nM R1881 (AID 1259243); also: nearly all actives have a fitted effect of over 50% in size
Method in brief: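 Luminescence from an AR/GR-responsive MMTV-luciferase construct in MDA-kb2 breast carcinoma cells, read 30 min after ONE-Glo, following 16 hr co-treatment with compounds and 0.5 nM R1881.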

[19] = molecular target: Estrogen receptor beta (Homo sapiens) (UniProt Q92731); assay: qHTS assay to identify small molecule agonists of the estrogen receptor beta (ER-beta) signaling pathway (AID 1259377; active = well fitted activation curve with a large enough effect in the signal ratio in the repeat runs, not every such curve was filed as active; the % refers to the signal ratio)
Method in brief: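 Agonist mode cell assay in GripTite HEK293T cells expressing an ER-beta fusion that drives beta-lactamase from an Upstream Activator Sequence; 16 hr compound exposure at 37C, then 2 h LiveBLAzer B/G FRET substrate at room temperature, fluorescence read-out.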

[20] = molecular target: Estrogen receptor beta (Homo sapiens) (UniProt Q92731); assay: qHTS assay to identify small molecule antagonists of the estrogen receptor beta (ER-beta) signaling pathway (AID 1259378; active = well fitted inhibition curve with a large enough effect in the signal ratio in the repeat runs, not every such curve was filed as active; the % refers to the signal ratio)
Method in brief: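 ER-beta-UAS-bla HEK293T cells in 2% charcoal-stripped FBS medium treated with compound plus 1nM final 17-beta-estradiol for 16 hr at 37C. Beta-lactamase reporter read by FRET substrate fluorescence after 2 hours at room temperature.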

Sequence of Androgen receptor (Homo sapiens) (P10275 whole entry, looked up): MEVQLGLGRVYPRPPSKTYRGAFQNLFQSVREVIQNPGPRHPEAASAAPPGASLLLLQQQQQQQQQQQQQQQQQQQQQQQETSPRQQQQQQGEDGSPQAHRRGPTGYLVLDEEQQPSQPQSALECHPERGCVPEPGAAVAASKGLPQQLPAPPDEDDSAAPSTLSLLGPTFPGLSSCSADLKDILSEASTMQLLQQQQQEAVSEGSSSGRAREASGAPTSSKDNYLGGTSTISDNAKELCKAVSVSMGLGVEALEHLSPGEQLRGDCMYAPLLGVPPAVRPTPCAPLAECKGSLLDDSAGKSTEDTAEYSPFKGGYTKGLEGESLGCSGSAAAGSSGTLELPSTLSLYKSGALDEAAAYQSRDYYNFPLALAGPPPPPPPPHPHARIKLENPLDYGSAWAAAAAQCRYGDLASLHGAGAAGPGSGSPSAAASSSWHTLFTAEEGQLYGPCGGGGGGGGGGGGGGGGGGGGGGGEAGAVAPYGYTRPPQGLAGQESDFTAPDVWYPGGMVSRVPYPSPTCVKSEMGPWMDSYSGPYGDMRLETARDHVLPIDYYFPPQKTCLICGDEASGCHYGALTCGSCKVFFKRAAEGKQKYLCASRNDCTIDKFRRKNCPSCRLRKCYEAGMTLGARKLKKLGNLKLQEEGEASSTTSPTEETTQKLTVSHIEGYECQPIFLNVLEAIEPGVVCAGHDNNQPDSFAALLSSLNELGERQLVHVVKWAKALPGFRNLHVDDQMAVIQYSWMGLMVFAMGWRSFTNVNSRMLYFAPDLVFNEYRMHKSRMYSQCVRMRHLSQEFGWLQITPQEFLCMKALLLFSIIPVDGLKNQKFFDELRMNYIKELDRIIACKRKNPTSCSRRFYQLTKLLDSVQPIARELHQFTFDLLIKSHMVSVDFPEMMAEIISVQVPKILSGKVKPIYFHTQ
Sequence of Thyrotropin receptor (Homo sapiens) (P16473 whole entry, looked up): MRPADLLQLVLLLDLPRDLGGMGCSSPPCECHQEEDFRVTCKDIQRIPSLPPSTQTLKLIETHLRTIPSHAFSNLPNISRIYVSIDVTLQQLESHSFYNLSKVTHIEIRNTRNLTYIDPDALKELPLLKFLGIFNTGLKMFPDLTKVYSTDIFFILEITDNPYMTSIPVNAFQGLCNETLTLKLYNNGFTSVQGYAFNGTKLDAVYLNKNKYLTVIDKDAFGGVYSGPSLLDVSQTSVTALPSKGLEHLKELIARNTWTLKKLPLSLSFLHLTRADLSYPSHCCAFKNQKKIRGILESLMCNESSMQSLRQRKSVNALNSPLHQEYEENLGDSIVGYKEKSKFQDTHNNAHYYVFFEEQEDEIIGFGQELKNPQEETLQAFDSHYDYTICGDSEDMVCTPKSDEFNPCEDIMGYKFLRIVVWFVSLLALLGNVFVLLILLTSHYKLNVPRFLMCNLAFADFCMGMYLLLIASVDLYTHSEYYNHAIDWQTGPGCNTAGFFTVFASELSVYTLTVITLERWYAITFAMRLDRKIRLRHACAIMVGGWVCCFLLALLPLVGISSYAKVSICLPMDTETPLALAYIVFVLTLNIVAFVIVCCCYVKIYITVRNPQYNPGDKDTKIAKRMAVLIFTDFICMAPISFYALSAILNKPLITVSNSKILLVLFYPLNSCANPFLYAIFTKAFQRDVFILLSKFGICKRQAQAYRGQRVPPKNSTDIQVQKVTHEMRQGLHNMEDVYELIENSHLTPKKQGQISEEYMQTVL
Sequence of Estrogen receptor beta (Homo sapiens) (Q92731 whole entry, looked up, the tested form may be a part): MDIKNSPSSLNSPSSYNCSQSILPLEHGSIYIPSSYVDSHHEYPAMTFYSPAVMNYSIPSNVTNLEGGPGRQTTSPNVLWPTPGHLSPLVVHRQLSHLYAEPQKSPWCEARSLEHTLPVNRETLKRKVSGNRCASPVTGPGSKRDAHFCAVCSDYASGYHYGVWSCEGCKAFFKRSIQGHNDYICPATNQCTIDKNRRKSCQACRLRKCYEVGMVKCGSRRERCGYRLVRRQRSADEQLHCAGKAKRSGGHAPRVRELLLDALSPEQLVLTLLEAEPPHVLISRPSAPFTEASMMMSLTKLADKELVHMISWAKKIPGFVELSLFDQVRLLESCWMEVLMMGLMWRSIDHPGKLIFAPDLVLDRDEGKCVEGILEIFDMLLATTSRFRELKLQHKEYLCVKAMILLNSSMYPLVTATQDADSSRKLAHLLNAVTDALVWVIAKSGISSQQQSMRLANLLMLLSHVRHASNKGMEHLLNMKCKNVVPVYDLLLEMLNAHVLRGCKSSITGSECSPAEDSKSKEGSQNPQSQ
Sequence of Estrogen receptor (Homo sapiens) (P03372 whole entry, looked up): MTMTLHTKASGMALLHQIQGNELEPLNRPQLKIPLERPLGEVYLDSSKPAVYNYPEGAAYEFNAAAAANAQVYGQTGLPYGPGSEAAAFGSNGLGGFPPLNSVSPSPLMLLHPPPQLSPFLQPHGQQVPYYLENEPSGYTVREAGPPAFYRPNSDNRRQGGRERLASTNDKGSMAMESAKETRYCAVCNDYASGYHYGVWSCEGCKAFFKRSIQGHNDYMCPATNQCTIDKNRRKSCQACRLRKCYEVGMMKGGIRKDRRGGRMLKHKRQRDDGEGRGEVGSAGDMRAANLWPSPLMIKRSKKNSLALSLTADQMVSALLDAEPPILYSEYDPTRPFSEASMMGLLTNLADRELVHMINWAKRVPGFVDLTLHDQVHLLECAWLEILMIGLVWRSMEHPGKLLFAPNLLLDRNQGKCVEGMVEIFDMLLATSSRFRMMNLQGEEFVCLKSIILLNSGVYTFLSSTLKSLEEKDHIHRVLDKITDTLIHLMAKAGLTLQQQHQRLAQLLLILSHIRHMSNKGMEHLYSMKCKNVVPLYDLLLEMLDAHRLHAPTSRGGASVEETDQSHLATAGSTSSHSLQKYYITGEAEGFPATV

SMILES	Potency [1]	Potency [2]	Potency [3]	Potency [4]	Potency [5]	Potency [6]	Potency [7]	Potency [8]	Potency [9]	Potency [10]	outcome [11]	Potency [12]	Potency [13]	Potency [14]	outcome [15]	Potency [16]	Potency [17]	Potency [18]	Potency [19]	Potency [20]
Oc1cccc(Cl)c1	inactive	inactive	inactive	inactive	inactive	inactive	inactive	inactive	inactive	inactive	inactive									
C=CC(=O)OCC	inactive	inactive	inactive	inactive	inactive	inactive	inactive	inactive		inactive	inactive	inactive	inactive	inactive						
CC(C)(C)CC(C)(C)c1ccc(O)cc1	inactive		inactive	61.1 µM (active) and inactive	48.6 µM (active) and inactive			inactive	30.6 µM (active) and 33.5 µM (active)	57.7 µM (active) and 33.5 µM (active)	inactive	15.4 µM (active)		inactive	inactive	inactive				
C[N+]1(CCC(C(N)=O)(c2ccccc2)c2ccccc2)CCCCC1	inactive	inactive	inactive	inactive	inactive	inactive	inactive	inactive	inactive	inactive	inactive	inactive	inactive	inactive	inactive					
Nc1ccccc1C(=O)OCC(O)CO (configuration not stated)		inactive	inactive	inactive	inactive	inactive	inactive	inactive	inactive	inactive	inactive	inactive	inactive	inactive		inactive	inactive	inactive		
CCOC(=O)NC(O)C(Cl)(Cl)Cl (configuration not stated)	inactive	inactive	inactive	inactive	inactive	inactive	inactive	inactive	inactive	inactive	inactive	inactive	inactive	inactive	inactive					
OC[P+](CO)(CO)CO	inactive		inactive	inactive	inactive	inactive	inactive		inactive		inactive			inactive						
O=C(CCl)CCl	inactive	inactive		inactive		inactive	inactive	63.4 µM (active) and 48.6 µM (active)	inactive		inactive	19.3 µM (active)		inactive					inactive	inactive
O=C(O)CCCOc1ccc(Cl)cc1Cl	inactive		inactive	inactive	inactive	inactive	inactive	inactive	inactive		inactive	inactive and 44 µM (active)			inactive	inactive and 55.4 µM (active)		inactive		inactive
